# High-throughput results deposited in PubChem by several laboratories.
# Rows were chosen to be rich in hits. Some 2.2% of all compounds tested hit in one or more screens of this group.
# IEC-6 tox: IEC-6 cytotoxicity, counter-screen for KLF5 inhibitors. luminescence viability. inhibition, % at 5 µM. 290,000 compounds, 0.78% hits; in the data active = inhibition above about 22%;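 note: 0% = plate median of test compound wells and 100% = cytotoxic reference compound wells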
# aSyn UTR inh: 5' untranslated region of α-synuclein, MLPCN primary screen. alpha-synuclein 5'UTR reporter, inhibitor activity. inhibition, % (tested at 7.5 µM). 300,000 compounds, 0.82% hits. AID 1813; in the data active = inhibition above about 60%;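 note: H4 neuroglioblastoma cells stably carrying SNCA 5'UTR luciferase fusion; 0% = DMSO wells and 100% = positive control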
# BaF3 tox: reduces parental Ba/F3 cell viability, JAK2V617F counter-screen; AID 1486; 220,000 compounds, 1.1% hits; CellTiter-Glo ATP luminescence; inhibition, % at 5.6 µM;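 active = inhibition above a per-campaign cutoff, the mean inhibition of all tested compounds plus 3 SD, cut at about 27% in these data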;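 note: 0% = DMSO wells and 100% = JAK Inhibitor I control wells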
# KLF5 inhibitor: suppresses KLF5 promoter-driven expression. DLD-1 KLF5 promoter-luciferase reporter, luminescence. AID 1700. 290,000 compounds, 0.23% hits. inhibition, % at 5 µM;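 active = inhibition above a per-plate limit of that plate's mean compound inhibition plus 3 SD, cut at about 60% in these data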;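 note: 0% = DMSO wells and 100% = LY294002 at 200 µM; higher means less KLF5 promoter-driven luciferase light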
# Ba/F3 V617F tox: lowers viability of Ba/F3 cells expressing EpoR and JAK2V617F | 220,000 compounds, 1.1% hits | ATP luminescence | inhibition, % at 5.6 µM;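 active = inhibition above the campaign mean plus 3 SD over all tested compounds, cut at about 24% in these data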;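 note: cytokine-independent growth of Ba/F3 cells driven by EpoR plus mutant JAK2; 0% = DMSO-treated cells and 100% = JAK inhibitor I control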
# APP 5UTR inh: APP translation inhibition | SH-SY5Y APP 5'UTR-luciferase reporter, luminescence | inhibition, % at 2 µM | 190,000 compounds, 0.82% hits;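 active = inhibition above a set limit, derived from the sample mean plus 3 SD, cut at about 45% in these data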
# * marks the source's active call; other numbers are inactive results; . = no result shown.
SMILES,IEC-6 tox,aSyn UTR inh,BaF3 tox,KLF5 inhibitor,Ba/F3 V617F tox,APP 5UTR inh
Cc1csc(NC(=O)CCNS(=O)(=O)c2ccc3c(c2)c(=O)n(C)c(=O)n3C)n1,-7.3,11.4,94.4*,-16.4,-1.8,-14.4
O=C(/C(Cl)=C/Nc1ccc(Br)cn1)C(F)(F)F,2.3,-55.3,1.2,-47.6,-2.6,-22.2
O=C1CC(c2cc(Br)ccc2F)c2cc3c(cc2N1)CCC3 (centres undefined),-6.2,65.1*,4.3,-0.5,-3.8,40.8
CN(C)c1ccc(-c2noc(-c3ccccc3O)n2)cc1,3.3,71.4*,1.1,-7.8,-0.2,-144.0
Cc1cc(NC(=S)N(CCCN2CCOCC2)Cc2ccco2)ccc1Cl,-3.0,-6.9,13.9,14.6,19.0,6.5
Cc1ccc(-c2nc3cnccn3c2Nc2ccc3c(c2)OCO3)o1,-7.0,20.5,0.8,-2.7,-4.0,9.3
Cc1ccc(N(CC(=O)NC2CCCC2)C(=O)c2nsc(Cl)c2Cl)cc1,-7.4,-2.8,.,4.5,.,.
COc1cc(/C=C(\C#N)C(=O)N2CCOCC2)ccc1OCc1ccccc1,-1.4,-120.4,7.8,-20.1,-0.8,-37.2
Cc1cc(C(=O)NN=C2C3CC4CC(C3)CC2C4)c2ccccc2n1,6.6,17.9,2.2,7.3,-3.0,76.2*
CCC(=O)Nc1cccc(C(=O)/C=C/c2cc(Br)ccc2OC)c1,1.4,-125.2,8.2,-22.8,4.4,75.0*
O=C(c1nn2c(C(F)(F)F)cc(-c3cccs3)nc2c1Cl)N1CCCc2ccccc21,-1.1,77.7*,3.2,-12.1,2.0,13.5
CC1=C/C(=N\OS(=O)(=O)c2ccccc2)C(C)=CC1=O,-7.1,.,100.2*,-52.9,96.8*,94.8*
CCCOc1ccc2nc(NC(=O)OC)[nH]c2c1,81.2*,83.9*,74.7*,59.8,77.9*,85.9*
COc1ccc(COC(=O)c2cc([N+](=O)[O-])ccc2N2CCOCC2)cc1F,.,68.3*,.,.,.,.
Cc1cc(C)c2cc(C#N)c(N3CCCN(C(=S)NCCCN(C)C)CC3)nc2c1,12.1,95.7*,.,-15.4,.,.
O=C1OC(/C(=C\Nc2ccc(F)cc2F)[N+](=O)[O-])c2ccccc21 (centres undefined),-2.2,-41.5,3.2,-20.3,0.8,5.4
CN1/C(=C\C=C2/C(=O)Oc3ccccc3C2=O)C(C)(C)c2ccccc21,6.3,-123.3,7.4,30.9,-1.0,-52.3
CCOc1ccc(C(=O)CSCCC(=O)O)cc1,1.4,68.3*,4.7,-20.0,-0.9,38.0
O=C1C(=O)N(c2nccs2)C(c2ccccc2F)/C1=C(\O)c1ccc2c(c1)OCCO2 (centres undefined),1.1,20.7,.,38.2,.,.
Cc1c(CCC(=O)N[C@@H](C)C(=O)O)c(=O)oc2cc3oc4c(c3cc12)CCCC4,6.3,70.7*,.,-19.7,.,.
CCCCN1CCN=C1Nc1ccccc1,-4.7,-11.0,.,16.1,.,.
COc1ccc(N2CC(C(=O)Nc3nnc(SCC(=O)NCC4CCCO4)s3)CC2=O)cc1 (centres undefined),-3.9,5.3,.,-1.3,.,.
COc1cccc(-n2cc(CN(C)Cc3nc(Cc4cccc(F)c4)no3)cn2)c1,4.7,3.8,6.4,-4.0,5.9,-17.1
Cc1ccc(CNS(=O)(=O)c2c(C)[nH]c(=O)[nH]c2=O)cc1,0.2,-17.8,.,-30.0,.,.
NC(N)=N/N=C/c1ccc(OCc2ccccc2)c(OCc2ccccc2)c1,1.5,106.1*,.,-0.1,.,.
SMILES,IEC-6 tox,aSyn UTR inh,BaF3 tox,KLF5 inhibitor,Ba/F3 V617F tox,APP 5UTR inh
Nc1nc(Cl)nc2c1ncn2C1CC(O)C(CO)O1 (centres undefined),.,87.1*,.,.,.,.
CC(=O)n1cc(/C=N/NC(=O)c2sc(C)nc2C)c2ccccc21,6.5,-28.4,0.3,21.1,-2.3,-7.2
CN1CCN(CCCNC(=O)CCN2C(=O)COc3ccccc32)CC1,-1.7,17.3,.,-29.6,.,.
C/C(=N\Nc1nc(C)cc(-c2ccccc2)n1)c1ccc(O)cc1,15.0,-24.2,.,-62.7,.,.
C[n+]1c(/C=C/c2ccc3c(c2)OCO3)ccc2ccccc21,3.0,-149.8,33.4*,-28.4,41.3*,-185.0
O=C(O)c1ccccc1N=Cc1c(O)n(-c2nccs2)c(=O)c2ccccc12,3.3,-3.9,2.1,-14.7,17.0,.
Cc1cc(NC(=O)Nc2ccc(Cl)c(Cl)c2)no1,.,-42.7,.,.,.,.
CCCOc1ccc(C2=NNC(=O)CC2)cc1,2.0,77.5*,7.5,10.7,2.5,5.0
Cc1ccc(S(=O)(=O)N(C)C)cc1NC(=S)NNC(=O)C(N)=O,-2.1,-16.6,1.1,-6.3,1.1,8.3
CCc1ccccc1Nc1ncnc2ccccc12,0.1,-7.2,.,-39.0,.,.
